Screens as filed in PubChem BioAssay.
TAG inh = triacylglycerol accumulation inhibition. H9c2 cells, Nile Red lipid (TAG) fluorescence; cells loaded with 200 µM oleic acid. inhibition, % at 12.5 µM. hit rate 0.66% among 230,000. AID 651582;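 active means pattern-corrected inhibition of lipid staining of at least 50% with the nuclear-stain viability signal not falling by more than 50%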;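 further: 0% = DMSO wells and 100% = triacsin C control wells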
beta cell repl = inducers of beta-cell replication in MIN6 cells | hit rate 0.29% among 330,000 | MIN6 cells proliferation, ATPlite luminescence, 48 h; cells starved in 0.2% serum; 100% = growth in 10% serum | AID 2380 | proliferation, % at 10 µM;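 active means compounds whose signal lies at least 3.5 SD above the mean of all wells on their plate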;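 further: 0% = DMSO-treated cells in low-serum medium and 100% = 10% serum control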
hiPSC survival = hiPSC single-cell survival enhancement; ATPlite luminescence; 100% = ROCK inhibitor wells, 0% = DMSO; survival enhancement, % at 20 µM; hit rate 0.044% among 360,000; AID 602274; in the data active means survival enhancement above about 18%;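 further: cells exposed to compounds for 16 hours before the ATP read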
TAG conf = triacylglycerol accumulation inhibition, confirmation. shares compounds with TAG inh. H9c2 lipid accumulation, Nile Red fluorescence; cells loaded with 200 µM oleic acid. inhibition, % at 12.5 µM. hit rate 71% among 990;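 active means mean inhibition across replicates of 40% or more; inactive means mean inhibition below 40%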;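 further: plate controls were DMSO only wells for no effect and Triacsin C treated wells for full effect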
Starred values were filed as active, the others as inactive; nt = not tested or not shown. Shown are actives, neighbours in structure and some others; about 0.71% of the full set was active somewhere.

SMILES | TAG inh | beta cell repl | hiPSC survival | TAG conf
Cc1cc(C)c2c(=O)n3c(nc2c1)C(CC(C)C)NC(=O)c1cccnc1-3 (stereo unspecified) | 33 | nt | -2 | nt
CC(=O)c1cccc(NC(=O)C2(C)Cc3c(-c4cccc(C(N)=O)c4)ccnc3O2)c1 (stereo unspecified) | 7 | nt | 0 | nt
Cc1onc(-c2ccccc2)c1C(=O)Nc1ccccc1N1CCOCC1 | -27 | 6 | 2 | nt
C[C@]12c3[nH]c4ccccc4c3CCN1C(=O)C(CC(=O)NCC13CC4CC(CC(C4)C1)C3)C[C@@H]2C(=O)N1CCCCC1 (stereo partly specified) | 83* | -5 | -2 | 61*
COc1ccccc1NC(=O)CN1CCN(c2ccccc2F)CC1 | -12 | 2 | -2 | nt
CC(=O)Oc1ccc(Cn2c(C)c(C(=O)NC3CC3)sc2=O)cc1 | 1 | nt | 0 | nt
CCCCn1c(=O)[nH]c(=O)c2c1nc(CN1C(=O)c3ccccc3S1(=O)=O)n2CCC | nt | -1 | -5 | nt
N#CC1=C(SCC(=O)c2ccc(Br)cc2)NC2=C(C(=O)CCC2)C1c1ccco1 (stereo unspecified) | 57* | -3 | 1 | 40
CCc1nc2ccc(C(=O)NCc3ccc4c(c3)OCO4)cn2c1N(CCC(C)C)CCN(C)C | 73* | nt | -3 | 30
CCC(C)(C)NC(=O)C(c1ccc(OC)cc1)N(CC1CCCO1)C(=O)CCC(=O)Nc1cc(C)on1 (stereo unspecified) | 57* | 3 | -1 | 41*
Cc1cc(C)n2c(NCc3ccccc3)c(-c3cc4ccccc4o3)nc2n1 | nt | nt | 0 | nt
C[C@@]12C(=O)Nc3ccc(Br)cc3C(=O)N1[C@H]1c3ccccc3OC[C@@H]1[C@@H]2c1ccccc1 | 8 | -6 | -2 | nt
NS(=O)(=O)c1ccc(NC(=O)c2ccc3c(c2)OCO3)cc1 | nt | -2 | 0 | nt
CCC(=O)Nc1nnc(SCC(=O)NCc2ccc3c(c2)OCO3)s1 | 1 | 3 | 1 | nt
OCCC1CN(Cc2c(F)cccc2Cl)CCN1C1CCCCC1 (stereo unspecified) | -1 | 0 | -1 | nt
COc1cccc2sc(Nc3nnc(-c4ccccc4Cl)o3)nc12 | 21 | -6 | 0 | nt
CCCC(=O)Nc1nc2ccc(NC(=O)c3ccccc3F)cc2s1 | 52* | -2 | 0 | 82*
CCSc1nnc(NC(=O)c2ccco2)s1 | -10 | 2 | -1 | nt
CCOC(=O)C1=C(COC(=O)/C=C/c2ccc(OC)c(OC)c2)NC(=O)NC1C (stereo unspecified) | -9 | 4 | 0 | nt
COc1cccc(NC(=O)N(C)C[C@H]2OCc3cn(nn3)CCCC(=O)N([C@@H](C)CO)C[C@@H]2C)c1 | -5 | nt | 2 | nt
Cc1cccc(C)c1Nc1nnc(SCc2cc([N+](=O)[O-])cc3c2OCOC3)s1 | nt | -6 | 2 | nt
COc1ccc(-c2oc(=O)c3cc(OC)c(OC)cc3c2/C=C/c2ccc([N+](=O)[O-])cc2)cc1 | 54* | -5 | 8 | 31
C[C@@]12C(=O)Nc3ccc(Br)cc3C(=O)N1[C@H]1c3cc(Cl)ccc3OC[C@@H]1[C@@H]2c1ccccc1 | 52* | -9 | 4 | 64*
COc1ccc(-c2cnc3c(NC=O)cc(-c4cccc(NS(C)(=O)=O)c4)cn23)cc1OC | 65* | nt | -3 | 58*
CN(C)CCNc1ccc(CO)c2sc3ccc(O)cc3c(=O)c12 | 112 | nt | -6 | nt
SMILES | TAG inh | beta cell repl | hiPSC survival | TAG conf
Nc1ccn(C2OC(CCl)C(O)C2O)c(=O)n1 (stereo unspecified) | -16 | nt | -3 | nt
CCN(CC)S(=O)(=O)c1ccc(C)c(C)c1 | -5 | 2 | 0 | nt
C#CCN(C[C@@H]1[C@@H](OC(=O)Nc2cccs2)[C@@H](OC(=O)Nc2cccs2)Cn2c(=O)n(CCCCCC)c(=O)n21)S(=O)(=O)c1ccc(C)cc1 | 6 | nt | -1 | nt
CCN(C[C@H]1N[C@@](CC)(C(=O)OC)[C@H]2C(=O)N(Cc3ccccc3)C(=O)[C@@H]12)S(=O)(=O)c1ccc(C(C)(C)C)cc1 | 65* | -5 | 1 | 60*
CC(C)=CCC/C(C)=C/CNC(=O)C[C@H]1C[C@H](C(=O)N(C(C)C)C(C)C)[C@@]2(C)c3[nH]c4ccc(Cl)cc4c3CCN2C1=O | 46 | nt | -2 | nt
COc1ccc(-n2nnnc2C(c2ccccc2)N2CCN(C/C=C/c3ccccc3)CC2)cc1 (stereo unspecified) | nt | nt | -1 | nt
CCN(CC)CCNc1nc2cc(OC)c(OC)cc2c2nc(-c3ccccc3)nn12 | 64* | -6 | -3 | 46*
O=C(NCCCNc1ccc([N+](=O)[O-])cc1)C(F)(F)F | -7 | 0 | 2 | nt
CC(C)c1ccc(NC(=O)C2(C)Cc3c(-c4ccccc4)ccnc3O2)cc1 (stereo unspecified) | -18 | nt | 5 | nt
COc1cc2ccccc2cc1C(=O)N/N=C/c1cccs1 | 55* | nt | -2 | 64*
C[C@@H](NC(=O)[C@@H]1CCCN1C(=O)[C@@H]1CCCN1C(=O)c1cccc(Cl)c1)c1ccccc1 | nt | nt | 1 | nt
COc1ccc(C[C@H]2CN3C(=NC[C@H]3Cc3ccccc3)N2CCNC(=O)c2ccc(C)c(Br)c2)cc1 | 128 | -9 | -5 | nt
Cc1c(C#N)c(O)n(CCO)c(=O)c1N=Nc1ccc2c(c1)COC2=O | 85* | -1 | 6 | 94*
COc1ccc(C#Cc2ccc3c(c2)O[C@@H](CN(C)C(=O)Nc2cccc(OC)c2)[C@H](C)CN([C@@H](C)CO)S3(=O)=O)cc1 | 77* | nt | -3 | 82*
CCc1nc2ccc(C(=O)NCCc3c[nH]c4ccccc34)cn2c1N(C)Cc1ccc(N(C)C)cc1 | 34 | nt | -4 | nt
CC1(C(=O)NS(=O)(=O)c2cccc(Cl)c2)CCN1C(=O)c1ccccc1CCc1ccccc1 (stereo unspecified) | 5 | nt | -1 | nt
CCC(C)(C)NC(=O)C(c1ccc(OC)cc1)N(Cc1cccs1)C(=O)CCC(=O)Nc1cc(C)on1 (stereo unspecified) | 72* | 2 | -3 | 68*
Cc1ccc(-c2ccc(CN3C(CC(C)C)C(=O)N(Cc4cn(CC5CCCCC5)nn4)CCS3(=O)=O)cc2)cc1 (stereo unspecified) | 18 | nt | 1 | nt
COc1ccccc1S(=O)(=O)N(C)C[C@@H]1OCc2cnnn2CCCC(=O)N([C@H](C)CO)C[C@H]1C | 1 | nt | 2 | nt
CCC(=O)OCC(=O)N=c1sccn1Cc1ccc(C)cc1 | -1 | -1 | 0 | nt
CCOC(=O)c1cc(OCC)c2c(ccc3cc(OC)ccc32)n1 | -6 | nt | 1 | nt
Cc1ccnc(NC(=O)CN(C)S(=O)(=O)c2cccc3nsnc23)c1 | -2 | -1 | 4 | nt
COc1cc2c(c(OC)c1OC)-c1ccc(SC)c(=O)cc1C(NC=O)CC2 (stereo unspecified) | 69* | nt | -2 | 47*
Cc1ccc(S(=O)(=O)N2C[C@H]3N(C(=O)OC(C)C)N(C(=O)OC(C)C)C[C@H](OC(=O)Nc4c(C)noc4C)[C@@]3(O)C2)cc1 | 4 | nt | -1 | nt
COc1ccccc1NC(=O)Nc1nn(C)c2cccc(N(C)C)c12 | 13 | -3 | 0 | nt
COc1ccc(-c2nc3ccc(Cl)cn3c2NC2CCCCC2)cc1SC1CCCCC1 | 63* | -6 | 0 | 70*
CC1(C(=O)NS(=O)(=O)c2cccc(OC(F)F)c2)CCN1C(=O)c1cccc(F)c1 (stereo unspecified) | 15 | nt | -2 | nt
C=CCC[C@H](Cc1ccc(F)cc1)C(=O)OC[C@H](C)NC(=O)[C@@H](CC=C)CC(=O)N[C@H](CO)Cc1ccccc1 | 55* | -5 | 0 | 44*
COc1cc2c(cc1OC)C(c1ccc3c(c1)Cc1ccccc1-3)OC(=O)C2 (stereo unspecified) | 13 | nt | 0 | nt
COC(=O)C=C1CCC2C3CCC4=CC(=O)C(Br)CC4(C)C3C(=O)CC12C (stereo unspecified) | 63* | nt | -5 | 85*
